High-throughput results (PubChem BioAssay)
This is a sample that favours compounds with a hit; in the whole collection about 2.5% have one here.
MCL1-BIM inh – inhibitors of human MCL1 binding to BIM-BH3 peptide | GST-MCL1 / FITC-Bim-BH3 fluorescence polarization | inhibition, % at 10.9 µM | actives 0.68% (n = 320,000) | AID 2057;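 active = inhibition above the mean inhibition of all tested compounds plus 3 SD, set per campaign, cut at about 40% in these data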;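 note: 0% = DMSO wells and 100% = unlabeled Bim-BH3 peptide control; higher means more loss of mP so more displacement of Bim peptide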
Target sequence (Q07820 whole entry, looked up): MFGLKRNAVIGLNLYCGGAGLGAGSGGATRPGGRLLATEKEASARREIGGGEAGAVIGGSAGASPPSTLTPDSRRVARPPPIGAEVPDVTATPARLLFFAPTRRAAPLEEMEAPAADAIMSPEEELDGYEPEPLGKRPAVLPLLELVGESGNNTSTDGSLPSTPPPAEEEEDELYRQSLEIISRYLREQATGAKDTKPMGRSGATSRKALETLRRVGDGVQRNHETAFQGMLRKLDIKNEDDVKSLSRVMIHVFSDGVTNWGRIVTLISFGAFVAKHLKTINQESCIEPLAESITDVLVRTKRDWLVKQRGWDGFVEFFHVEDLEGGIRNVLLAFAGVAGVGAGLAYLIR
14-3-3 Bad inh – disrupts binding of bovine 14-3-3 zeta to phospho-Bad peptide; TR-FRET 14-3-3zeta/Dy647-pBad peptide displacement, 1 h; inhibition, % at 21.7 µM; actives 0.71% (n = 220,000); AID 781;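 active = inhibition above about 70%, limit read from the data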;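 note: 0% = full 14-3-3 plus peptide FRET controls and 100% = background without 14-3-3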
Target sequence (P63103 whole entry, looked up): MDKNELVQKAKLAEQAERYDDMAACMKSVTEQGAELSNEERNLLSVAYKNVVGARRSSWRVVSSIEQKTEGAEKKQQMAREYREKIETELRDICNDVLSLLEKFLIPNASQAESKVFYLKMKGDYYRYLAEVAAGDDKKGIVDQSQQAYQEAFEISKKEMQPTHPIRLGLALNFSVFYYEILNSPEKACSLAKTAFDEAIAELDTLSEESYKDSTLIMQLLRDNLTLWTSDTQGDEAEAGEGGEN
Mcl1 Bid PPI – Mcl-1/Bid interaction inhibition; TR-FRET Mcl-1/Bid-Dy647 peptide binding, 1536-well; inhibition, % at 21.7 µM; actives 0.97% (n = 220,000); AID 1021;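 active = compounds that cut the binding signal by more than half at the single screening dose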;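 note: His-tagged Mcl-1 with europium anti-His antibody binding Bid BH3 peptide; 0% = Mcl-1 plus peptide wells and 100% = peptide-only wells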
Mcl-1 Bim block – human Bim-Mcl-1 interaction inhibition. Q07820. Bead-based flow cytometry, Bim peptide-Mcl-1 binding. inhibition, % at 10 µM. actives 0.1% (n = 190,000); in the data active = inhibition above about 40%;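 note: 0% = no compound tracer wells and 100% = peptide blocker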
Mcl1-Noxa inh – Mcl-1/Noxa interaction inhibition | Q07820 | TR-FRET Mcl-1/Noxa peptide binding, 2 h | inhibition, % at 21.7 µM | actives 1.5% (n = 220,000) | AID 1022;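 active = compounds that cut the protein-peptide binding signal by more than 50% relative to plate controls in a single-dose test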;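 note: His-tagged Mcl-1 with rhodamine Noxa BH3 peptide and terbium anti-His antibody; 0% = Mcl-1 plus Noxa peptide wells and 100% = peptide-only wells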
Numbers without * were called inactive; [ ] = dose if it differs, or a comment.

Screening CCn1c(SCC(=O)N2CCc3ccccc32)nnc1-c1c[nH]c2ccccc12 returned MCL1-BIM inh 2.2, 14-3-3 Bad inh -12.7, Mcl1 Bid PPI -8.7, Mcl-1 Bim block -1.0 and Mcl1-Noxa inh 14.3.
Screening O=C(O)c1cccc(S(=O)(=O)Nc2cccc(S(=O)(=O)N3CCCCCC3)c2)c1 returned MCL1-BIM inh -1.8, 14-3-3 Bad inh -9.0, Mcl1 Bid PPI 1.3, Mcl-1 Bim block -6.0 and Mcl1-Noxa inh 15.4.
`COc1ccc(C2=CC3=C(Br)C(=O)C(C)(OC(=O)C4CCCC4)C(=O)C3=CO2)cc1` (stereo not given) gave MCL1-BIM inh 42.2*, 14-3-3 Bad inh 11.1, Mcl1 Bid PPI -43.8 and Mcl1-Noxa inh 27.3.
For CNc1ccc(Br)cc(C(=O)/C=C/c2ccc(Cl)cc2Cl)c1=O the results were MCL1-BIM inh -44.1, 14-3-3 Bad inh 14.2, Mcl1 Bid PPI 12.8, Mcl-1 Bim block 2.0 and Mcl1-Noxa inh 91.9*.
`COc1cccc(C(=O)Nc2ccc3nc(N4CCN(c5ncccn5)CC4)cc(C)c3c2)c1OC` gave MCL1-BIM inh -14.9, 14-3-3 Bad inh 37.9, Mcl1 Bid PPI 82.8*, Mcl-1 Bim block 6.0 and Mcl1-Noxa inh 73.7*.
CCOC(=O)c1c(N2C(=O)C=CC2=O)sc(C)c1C was read as MCL1-BIM inh 21.3, 14-3-3 Bad inh 3.5, Mcl1 Bid PPI 35.8, Mcl-1 Bim block -4.0 and Mcl1-Noxa inh 54.3*.
CCCC(C(=O)O)N1C(=O)/C(=C/c2cccn2C)SC1=S (stereo not given) was read as MCL1-BIM inh -113.6, 14-3-3 Bad inh -8.6, Mcl1 Bid PPI 1.2, Mcl-1 Bim block -2.0 and Mcl1-Noxa inh 52.0*.
O=C(Nc1nc(=S)ss1)c1ccc(Cl)cc1Cl was read as MCL1-BIM inh 3.5, 14-3-3 Bad inh 79.8*, Mcl1 Bid PPI 23.2, Mcl-1 Bim block -1.0 and Mcl1-Noxa inh 28.3.
`O=C(CSc1nnnn1C1CCCC1)N1CCN(C(=O)c2ccco2)CC1` gave MCL1-BIM inh -1.3, 14-3-3 Bad inh 1.2, Mcl1 Bid PPI -1.3, Mcl-1 Bim block -6.0 and Mcl1-Noxa inh -1.5.
`Cc1cnc(C(=O)Nc2ccc(C(=O)N3CCCCC3)cc2)cn1` gave MCL1-BIM inh 7.8, 14-3-3 Bad inh -4.5, Mcl1 Bid PPI -0.1, Mcl-1 Bim block -3.0 and Mcl1-Noxa inh 56.4*.
For COc1cc(OC)c(OC)cc1CN1CCCC(C(=O)N2CCCCC2)C1 (stereo not given) the results were MCL1-BIM inh -2.6, 14-3-3 Bad inh 50.7, Mcl1 Bid PPI 53.1*, Mcl-1 Bim block -2.0 and Mcl1-Noxa inh 2.8.
For CC1CCCCC12NC(=O)N(CC(=O)NCCc1ccc(F)cc1)C2=O (stereo not given) the results were MCL1-BIM inh -14.3.
Screening O=C(CSc1nnc(-c2ccncc2)n1-c1ccc(F)cc1)NC(=O)NCc1ccco1 returned MCL1-BIM inh 6.2, 14-3-3 Bad inh -1.3, Mcl1 Bid PPI -0.4, Mcl-1 Bim block -4.0 and Mcl1-Noxa inh 63.2*.
Screening CC(=O)[C@@H]1[C@@H]2C(=O)N(Cc3ccccc3)C(=O)[C@@H]2C2c3ccccc3C=CN21 (stereo not given in full) returned MCL1-BIM inh 49.6*, 14-3-3 Bad inh -3.4, Mcl1 Bid PPI -16.2, Mcl-1 Bim block -3.0 and Mcl1-Noxa inh 10.3.
Screening Oc1ccc(Br)cc1-c1cc(-c2ccc(Cl)cc2)n[nH]1 returned MCL1-BIM inh 8.7, 14-3-3 Bad inh 1.1, Mcl1 Bid PPI 9.5, Mcl-1 Bim block -2.0 and Mcl1-Noxa inh 82.0*.
CCOc1ccccc1C(=O)Nc1nnc(CC)s1 was read as MCL1-BIM inh -6.1, 14-3-3 Bad inh 1.4, Mcl1 Bid PPI -5.7, Mcl-1 Bim block -4.0 and Mcl1-Noxa inh 0.5.
`Cc1c(C(=O)N/N=C/c2ccc(O)c(Br)c2)sc(N)c1C#N` gave MCL1-BIM inh -51.3, 14-3-3 Bad inh 4.2, Mcl1 Bid PPI -23.7, Mcl-1 Bim block 6.0 and Mcl1-Noxa inh 72.1*.
`CCCCN(C(=O)Cn1ncc(Cl)c(Cl)c1=O)c1c(N)n(CC(C)C)c(=O)[nH]c1=O` gave MCL1-BIM inh 15.6, 14-3-3 Bad inh 12.8, Mcl1 Bid PPI -0.9 and Mcl1-Noxa inh 65.9*.
Screening Oc1c(/C=N/c2ccccn2)sc2ccccc12 returned MCL1-BIM inh -42.2, 14-3-3 Bad inh -8.7, Mcl1 Bid PPI 48.6 and Mcl1-Noxa inh 76.1*.
CC(Oc1ccc(Cl)cc1Cl)C(=O)N(C)c1ccccc1 (stereo not given) was read as MCL1-BIM inh 6.7, 14-3-3 Bad inh -6.5, Mcl1 Bid PPI 94.2*, Mcl-1 Bim block 0.0 and Mcl1-Noxa inh 15.9.
CCCCN(CCCC)C(=O)CSc1nnc(-c2cc(OC)c(OC)c(OC)c2)o1 was read as MCL1-BIM inh 8.9, 14-3-3 Bad inh -1.9, Mcl1 Bid PPI -23.2, Mcl-1 Bim block -4.0 and Mcl1-Noxa inh 12.7.
Screening Cc1ccc(-c2nc(N3CCOCC3)sc2C(=O)N2CCOCC2)cc1 returned MCL1-BIM inh 0.8, 14-3-3 Bad inh -23.1, Mcl1 Bid PPI -16.4, Mcl-1 Bim block -3.0 and Mcl1-Noxa inh -0.2.
Cc1cc(NCc2ccccn2)ccc1Br was read as MCL1-BIM inh -1.9, 14-3-3 Bad inh 78.6*, Mcl1 Bid PPI 10.2, Mcl-1 Bim block 0.0 and Mcl1-Noxa inh -23.4.
FC(F)Sc1ccc(NC(=S)NC2CCCC2)cc1 was read as MCL1-BIM inh -1.6, 14-3-3 Bad inh -5.5, Mcl1 Bid PPI -34.5, Mcl-1 Bim block 0.0 and Mcl1-Noxa inh 2.6.
For CC[n+]1cc(-c2ccccc2)nc(N2CCOCC2)n1 the results were MCL1-BIM inh -7.9, 14-3-3 Bad inh 81.8*[fluorescence artefact?], Mcl1 Bid PPI -34.4, Mcl-1 Bim block 0.0 and Mcl1-Noxa inh 20.4.
`O=C1N=c2ccccc2=C1c1[nH]c(=S)[nH]c1O` gave MCL1-BIM inh 15.8, 14-3-3 Bad inh 7.4, Mcl1 Bid PPI -24.0, Mcl-1 Bim block -4.0 and Mcl1-Noxa inh 65.5*.
O=C(CCN1C(=O)C2CC=C(Cl)CC2C1=O)NCc1ccco1 (stereo not given) was read as MCL1-BIM inh 12.0, 14-3-3 Bad inh -8.7, Mcl1 Bid PPI -10.7, Mcl-1 Bim block -2.0 and Mcl1-Noxa inh 17.2.
Screening CCN(CC)S(=O)(=O)c1ccc(C(=O)OC2CCCCC2CN(C)C)cc1 (stereo not given) returned MCL1-BIM inh 2.4, 14-3-3 Bad inh 1.2, Mcl1 Bid PPI 50.9*, Mcl-1 Bim block -3.0 and Mcl1-Noxa inh -3.7.
For CSC1=NCCN1C(=O)Cc1ccc(Cl)cc1 the results were MCL1-BIM inh -5.5, 14-3-3 Bad inh -12.9, Mcl1 Bid PPI 1.4, Mcl-1 Bim block 0.0 and Mcl1-Noxa inh 19.1.
Screening COc1ccc(-n2c(SCC(=O)N3CCc4ccccc43)nnc2-c2c[nH]c3ccccc23)cc1 returned MCL1-BIM inh -7.7, 14-3-3 Bad inh 78.1*, Mcl1 Bid PPI -32.4, Mcl-1 Bim block -1.0 and Mcl1-Noxa inh -12.0.
Screening CN1CCN(C(=O)C23CC4CC(C)(CC(C)(C4)C2)C3)CC1 returned MCL1-BIM inh 2.5, 14-3-3 Bad inh 2.2, Mcl1 Bid PPI 7.4 and Mcl1-Noxa inh 8.7.
C=CCn1c(C)cc(C2=NNC(=Nc3ccc(C)cc3)SC2)c1C was read as MCL1-BIM inh 9.3, 14-3-3 Bad inh -6.1, Mcl1 Bid PPI -11.4, Mcl-1 Bim block 2.0 and Mcl1-Noxa inh 10.6.
